Reference: PubChem BioAssay (NCI)
This is part of a sample that, as a whole, favours compounds with a hit. Of some 83,000 tested, about 20% had one in any assay.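 In brief: 96-well plates, 48 h treatment, single concentration, percent growth endpoint.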 Values without a mark were called inactive. Calls of active or inactive are those of the source. Rule for the calls: active = growth percent below 10; inactive = the rest.

Experiments:
Assay in all cases: NCI-60 one-dose screen, 48 h (100 = growth as untreated, 0 = no growth, -100 = all killed)
Conditions in all cases: 10 µM unless noted
[1] = test system: SK-MEL-2 melanoma
[2] = test system: EKVX NSCLC
[3] = test system: SN12C renal
[4] = test system: UO-31 renal
[5] = test system: TK-10 renal
[6] = test system: ACHN renal
[7] = test system: CAKI-1 renal
[8] = test system: A498 renal
[9] = test system: CCRF-CEM leukemia
[10] = test system: MOLT-4 leukemia
[11] = test system: SR leukemia
[12] = test system: RPMI-8226 leukemia
[13] = test system: OVCAR-8 ovarian
[14] = test system: OVCAR-5 ovarian
[15] = test system: OVCAR-4 ovarian
[16] = test system: SK-OV-3 ovarian
[17] = test system: IGROV1 ovarian
[18] = test system: OVCAR-3 ovarian
[19] = test system: HS 578T breast
[20] = test system: NCI/ADR-RES ovarian

Structure (SMILES): CCCCCCCCCCCCCCCC(=O)OC[C@@]1(O)C[C@@]23CC[C@@H]4C(C)(C)[C@H](O)CC[C@@]4(C)[C@@H]2CC[C@H]1C3
- growth [1]: 104%
- growth [2]: 100%
- growth [3]: 96%
- growth [4]: 92.4%
- growth [5]: 101%
- growth [6]: 108%
- growth [7]: 94.2%
- growth [8]: 105%
- growth [9]: 100%
- growth [10]: 101%
- growth [11]: 98.2%
- growth [12]: 102%
- growth [13]: 108%
- growth [14]: 106%
- growth [15]: 113%
- growth [16]: 97.1%
- growth [17]: 117%
- growth [18]: 107%
- growth [19]: 100%
- growth [20]: 106%

Structure (SMILES): CCC(C)N(CCNc1cc(OC)cc2cccnc12)CCC(C)C (stereo not given)
- growth [1]: 90%
- growth [2]: 92.2%
- growth [3]: 93.5%
- growth [4]: 77.8%
- growth [5]: 96.7%
- growth [6]: 75.2%
- growth [7]: 90.8%
- growth [8]: 72.9%
- growth [9]: 109%
- growth [10]: 83.9%
- growth [11]: 51.8%
- growth [12]: 94.1%
- growth [13]: 86.6%
- growth [14]: 102%
- growth [15]: 26%
- growth [16]: 68.3%
- growth [17]: 66.4%
- growth [18]: 64%
- growth [19]: 82.9%
- growth [20]: 85.5%

Structure (SMILES): COc1cc(NCCCN(CC(C)C)CC(C)C)c2ncccc2c1
- growth [1]: 91.8%
- growth [2]: 84.5%
- growth [3]: 88.2%
- growth [4]: 81.4%
- growth [5]: 102%
- growth [6]: 80.7%
- growth [7]: 92.4%
- growth [8]: 79.2%
- growth [9]: 87.5%
- growth [10]: 103%
- growth [11]: 84.9%
- growth [12]: 78%
- growth [13]: 94.5%
- growth [14]: 114%
- growth [15]: 17.2%
- growth [16]: 90.1%
- growth [17]: 80.3%
- growth [18]: 69.5%
- growth [19]: 92.3%
- growth [20]: 79.8%

Structure (SMILES): CC(=O)c1c[nH]c2ccc(-c3ccnc(Nc4ccc(NC(=O)c5cccc(F)c5)c(CN5CCOCC5)c4)n3)cc12
- growth [1]: -15.6% (active)
- growth [2]: -24.1% (active)
- growth [3]: -4.7% (active)
- growth [4]: 2.38% (active)
- growth [5]: 1.22% (active)
- growth [6]: -12.1% (active)
- growth [7]: -1.58% (active)
- growth [8]: -62.8% (active)
- growth [9]: 2.24% (active)
- growth [10]: 1.65% (active)
- growth [11]: 4.05% (active)
- growth [12]: -25.9% (active)
- growth [13]: 8.7% (active)
- growth [14]: -4.49% (active)
- growth [15]: -18.9% (active)
- growth [16]: 17.8%
- growth [17]: 1.06% (active)
- growth [18]: -8.81% (active)
- growth [19]: -20.1% (active)
- growth [20]: 1.76% (active)

Structure (SMILES): COc1ccc(C(O)c2cc3c(N)c(C(=O)Nc4cccc(OC)c4)sc3nc2C)cc1 (stereo not given)
- growth [1]: 22.6%
- growth [2]: 33.8%
- growth [3]: 23.6%
- growth [4]: 25%
- growth [5]: 39.9%
- growth [6]: 27%
- growth [7]: 24.4%
- growth [8]: -17% (active)
- growth [9]: 7.53% (active)
- growth [10]: 16.3%
- growth [11]: 2.51% (active)
- growth [12]: 6.06% (active)
- growth [13]: 5.76% (active)
- growth [14]: 23%
- growth [15]: 36.5%
- growth [16]: 19.5%
- growth [17]: 15.4%
- growth [18]: 0.638% (active)
- growth [19]: 23.7%
- growth [20]: 13.7%

Structure (SMILES): Cc1ccc(C2CC(c3cccc(Nc4ccncc4)c3)=NN2c2ccccc2)cc1 (stereo not given)
- growth [1]: -64.6% (active)
- growth [2]: -51.9% (active)
- growth [3]: -93.1% (active)
- growth [4]: -100% (active)
- growth [5]: -83.6% (active)
- growth [6]: -99.8% (active)
- growth [7]: -94.6% (active)
- growth [8]: 30.7%
- growth [9]: -24.5% (active)
- growth [10]: -26.8% (active)
- growth [11]: -13.3% (active)
- growth [12]: -48.7% (active)
- growth [13]: -50.7% (active)
- growth [14]: -93.4% (active)
- growth [15]: -86.5% (active)
- growth [16]: -31.4% (active)
- growth [17]: -92.7% (active)
- growth [18]: -89.2% (active)
- growth [19]: -57.5% (active)
- growth [20]: -72.8% (active)

Structure (SMILES): C[C@@H]1CN(Cc2ccc(/C=C/c3n[nH]c4ccc5nc(-c6cn[nH]c6C(F)(F)F)c6c(c5c34)CCCC6)cc2)C[C@H](C)O1
- growth [1]: 57.6%
- growth [2]: 32.4%
- growth [3]: 12.6%
- growth [4]: 4.93% (active)
- growth [5]: 32.5%
- growth [6]: 10.8%
- growth [7]: 1.97% (active)
- growth [8]: 3.16% (active)
- growth [9]: 15.4%
- growth [10]: 12.6%
- growth [11]: 7.98% (active)
- growth [12]: 34.3%
- growth [13]: 33.4%
- growth [14]: 19.7%
- growth [15]: 29.9%
- growth [16]: 22.5%
- growth [17]: 1.46% (active)
- growth [18]: 38.2%
- growth [19]: 3.34% (active)
- growth [20]: 28.7%

Structure (SMILES): COc1ccc(C(O)c2cc3c(N)c(C(=O)Nc4cccc(Br)c4C)sc3nc2C)cc1 (stereo not given)
- growth [1]: 9.35% (active)
- growth [2]: 37.7%
- growth [3]: 17.9%
- growth [4]: 33.5%
- growth [5]: 27%
- growth [6]: 29.1%
- growth [7]: 41.1%
- growth [8]: -16.1% (active)
- growth [9]: 16.4%
- growth [10]: 23.1%
- growth [11]: 1.86% (active)
- growth [12]: 7.3% (active)
- growth [13]: 17.4%
- growth [14]: 39.6%
- growth [15]: 47.4%
- growth [16]: 30.8%
- growth [17]: 24.8%
- growth [18]: -14.4% (active)
- growth [19]: 21.8%
- growth [20]: 14.1%

Structure (SMILES): Clc1ccc(C2CC(c3cccc(Nc4ccncc4)c3)=NN2c2ccccc2)cc1 (stereo not given)
- growth [1]: 83.7%
- growth [2]: 89.8%
- growth [3]: 76.6%
- growth [4]: 63.2%
- growth [5]: 57.4%
- growth [6]: 78.1%
- growth [7]: 52.6%
- growth [8]: 84%
- growth [9]: 36.7%
- growth [10]: -6.03% (active)
- growth [11]: 2.19% (active)
- growth [12]: 1.08% (active)
- growth [13]: -7.33% (active)
- growth [14]: 82.6%
- growth [15]: 45.5%
- growth [16]: 81.4%
- growth [17]: 25.9%
- growth [18]: 64.4%
- growth [19]: 83.9%
- growth [20]: 78.8%

Structure (SMILES): COc1cc(Nc2cc(O)c3c(=O)cc(-c4ccccc4)oc3c2)cc(OC)c1
- growth [1]: 13.2%
- growth [2]: 38.2%
- growth [3]: 44.3%
- growth [4]: 40.3%
- growth [5]: 44%
- growth [6]: 48.3%
- growth [7]: 47.2%
- growth [8]: -4.73% (active)
- growth [9]: 10.8%
- growth [10]: 24.6%
- growth [11]: 17.3%
- growth [12]: 17.1%
- growth [13]: 26.1%
- growth [14]: 45.5%
- growth [15]: 59.3%
- growth [16]: 35.9%
- growth [17]: 42.1%
- growth [18]: 0.368% (active)
- growth [19]: 12.4%
- growth [20]: 22.2%

Structure (SMILES): COc1ccc(C(=O)c2cc3c(N)c(C(=O)Nc4cccc(Br)c4C)sc3nc2C)cc1
- growth [1]: 17.6%
- growth [2]: 38.3%
- growth [3]: 19.2%
- growth [4]: 21%
- growth [5]: 54.3%
- growth [6]: 24%
- growth [7]: 15.2%
- growth [8]: -13.2% (active)
- growth [9]: 9.3% (active)
- growth [10]: 10.2%
- growth [11]: -21.4% (active)
- growth [12]: 8.87% (active)
- growth [13]: 1.15% (active)
- growth [14]: 40.6%
- growth [15]: 37.4%
- growth [16]: 23.2%
- growth [17]: 24.3%
- growth [18]: -20.1% (active)
- growth [19]: 12.4%
- growth [20]: 0.768% (active)

Structure (SMILES): ClCC1(Cn2cnc3c(Cl)nc(Cl)nc32)COC1
- growth [1]: 90.7%
- growth [2]: 100%
- growth [3]: 95.6%
- growth [4]: 88.7%
- growth [5]: 85.2%
- growth [6]: 94.9%
- growth [7]: 49%
- growth [8]: 89.6%
- growth [9]: 71.5%
- growth [10]: 87.7%
- growth [11]: 86.1%
- growth [12]: 87.7%
- growth [13]: 105%
- growth [14]: 99.5%
- growth [15]: 93.3%
- growth [16]: 93.8%
- growth [17]: 90.8%
- growth [18]: 84.4%
- growth [19]: 50.9%
- growth [20]: 106%

Structure (SMILES): COc1ccc(-c2nc(N=Nc3c(O)[nH]c4ccccc34)nc(N3CCOCC3)c2C#N)cc1
- growth [1]: 77.9%
- growth [2]: 74.5%
- growth [3]: 73.3%
- growth [4]: 84.8%
- growth [5]: 71.5%
- growth [6]: 25%
- growth [7]: 43.3%
- growth [8]: 67.4%
- growth [9]: 75.5%
- growth [10]: 80.8%
- growth [11]: 41.7%
- growth [12]: 60.2%
- growth [13]: 44.2%
- growth [14]: 81.9%
- growth [15]: 59.5%
- growth [16]: 66.8%
- growth [17]: 87.8%
- growth [18]: 67.4%
- growth [19]: 47.5%
- growth [20]: 59.7%

Structure (SMILES): COc1ccc(-c2nc(N/N=C/c3cccc(O)c3)nc(N3CCOCC3)c2C#N)cc1
- growth [1]: 85.6%
- growth [2]: 88.7%
- growth [3]: 78.3%
- growth [4]: 34.4%
- growth [5]: 88.4%
- growth [6]: 57.8%
- growth [7]: 77%
- growth [8]: 85.7%
- growth [9]: 26.3%
- growth [10]: 39.8%
- growth [11]: -20.3% (active)
- growth [12]: 32.1%
- growth [13]: 68.8%
- growth [14]: 117%
- growth [15]: 89.3%
- growth [16]: 104%
- growth [17]: 71.2%
- growth [18]: 75.8%
- growth [19]: 69.3%
- growth [20]: 74.8%
